# Source: PubChem
# FAK inh: FAK kinase inhibitors, primary screen, biochemical; Focal adhesion kinase 1 (Homo sapiens), Q05397; biochemical FAK kinase activity assay; inhibition, %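 (tested at 7 µM)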; 97,000 compounds, 0.84% hits
# ERa SRC1 pot: enhancers of ERα–SRC-1 coactivator binding, primary screen, biochemical, TR-FRET, ERα LBD, low estradiol | AID 639, 2007 | 86,000 compounds, 1.3% hits | TR-FRET ERalpha-LBD/SRC-Cy5 coactivator binding, 2 h; 100 = basal binding, no effect | Estrogen receptor (Homo sapiens), P03372 | coactivator binding (% of control), % at 25.6 µM; in the data active = activity above about 200%;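 also: binding measured in presence of low estradiol as agonist stimulus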
# Target sequence (P03372 whole entry, looked up, the tested form may be a part): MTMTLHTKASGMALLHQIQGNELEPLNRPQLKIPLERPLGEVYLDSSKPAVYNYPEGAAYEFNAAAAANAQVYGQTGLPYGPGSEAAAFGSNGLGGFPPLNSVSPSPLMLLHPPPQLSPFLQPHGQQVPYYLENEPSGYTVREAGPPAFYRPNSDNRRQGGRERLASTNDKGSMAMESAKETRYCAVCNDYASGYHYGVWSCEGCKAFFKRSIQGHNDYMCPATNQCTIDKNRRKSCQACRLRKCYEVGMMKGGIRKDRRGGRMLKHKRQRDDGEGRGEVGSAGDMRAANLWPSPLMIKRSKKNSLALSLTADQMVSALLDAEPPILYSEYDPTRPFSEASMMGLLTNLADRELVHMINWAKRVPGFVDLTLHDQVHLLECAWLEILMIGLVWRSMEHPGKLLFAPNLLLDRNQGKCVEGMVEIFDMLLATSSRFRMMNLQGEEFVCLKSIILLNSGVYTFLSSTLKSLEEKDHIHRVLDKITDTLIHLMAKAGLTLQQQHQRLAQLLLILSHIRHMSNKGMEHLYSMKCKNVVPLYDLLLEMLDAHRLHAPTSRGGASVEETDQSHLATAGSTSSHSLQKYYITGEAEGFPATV
# ERb coact inh: inhibitors of ERβ-SRC1 coactivator interaction, primary screen, biochemical, TR-FRET, ERβ LBD, SRC-1 peptide; inhibition, % at 25.6 µM; 86,000 compounds, 1.3% hits; TR-FRET ER-beta LBD / SRC1-Cy5 peptide binding; receptor agonist-loaded with 1 µM estradiol; Estrogen receptor beta (Homo sapiens), Q92731; AID 633, 2007;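 active = compounds whose percent inhibition of the receptor-coactivator binding signal exceeds about 50% in the single-dose screen, limit read from the data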
# Smad3 inh: Smad3/FoxH1 peptide binding inhibitors, primary screen, biochemical, TR-FRET. 88,000 compounds, 0.29% hits. TR-FRET Smad3/Dy647-FoxH1 peptide binding, europium anti-His. Mothers against decapentaplegic homolog 3 (Homo sapiens), P84022. inhibition, % at 25 µM;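 active = compounds that reduce the energy-transfer binding signal between the protein and its labelled peptide by more than half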
# ERa coact inh: ERα–SRC-1 coactivator interaction inhibitors, primary screen, biochemical, TR-FRET, ERα LBD, estradiol-bound. inhibition, % at 25.6 µM. 86,000 compounds, 1.7% hits. TR-FRET ER-alpha LBD / SRC-1 peptide; in the data active = inhibition above about 50%
# Calb biofilm kill: clotrimazole potentiators killing Candida biofilms, primary screen, with clotrimazole, Alamar Blue | C. albicans biofilm + clotrimazole | inhibition, % at 6 µM | 85,000 compounds, 0.14% hits;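 active = inhibition above 20%; inactive = inhibition below 20%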;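 also: preformed 24 hr biofilms exposed to compound for 48 hr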
# FAK inh conf: FAK kinase inhibitors, retest, confirmation, biochemical; 750 compounds, 28% hits; AID 794, 2007; shares compounds with FAK inh; inhibition, % at 7 µM; FAK kinase biochemical inhibition assay
# Numbers stand for hits; 0 = inactive; - = no result given; [ ] = dose if it differs, or a comment. Sampled rows, rich in hits. Any-hit rate of the full collection: about 3.3%. Rule as the data show it, unless noted: active = inhibition above about 19%; inactive = the rest.
SMILES,FAK inh,ERa SRC1 pot,ERb coact inh,Smad3 inh,ERa coact inh,Calb biofilm kill,FAK inh conf
O=C(NC1CCCC1)c1ccc2nc(-c3ccco3)c(-c3ccco3)nc2c1,19,0,93[fluorescence artefact?],0,94[fluorescence artefact?],0,0
CCN(CC)C(=O)CSc1nc2ccc(NC(=O)CSc3nnc(N)s3)cc2s1,21,-,-,-,-,-,0
Cc1nc2sc3c(c2c(=O)[nH]1)CCCC3,-,-,-,0,-,-,-
O=C1c2ccccc2[C@@H]([C@H]2c3ccccc3C(=O)c3cc(Br)ccc32)c2ccc(Br)cc21,-,-,-,0,-,-,-
CNc1cccccc1=S,44,0,0,0,96[fluorescence artefact?],0,0
CCN(CC)CC(=O)n1c2c(c3ccccc31)CCCC2,-,0,0,0,0,0,-
S=C1NCN2CCN(CC2)CNC(=S)C(=S)NCN2CCN(CC2)CNC1=S,-,-,-,0,-,-,-
N#Cc1cnn2c1nc(N1CCOCC1)c1ccccc12,51,-,-,-,-,-,26
O=C(COc1ccc(/C=N/NC(=O)c2cc3ccccc3o2)cc1Br)Nc1ccccc1,26,-,-,-,-,-,36
CN(C)c1ccccc1CN1CCCN(Cc2ccccc2N(C)C)C1c1ccncc1,-,-,-,0,-,-,-
CC(C)(C)n1nc(-c2ccc(Cl)cc2)c2c(N)ncnc21,26,-,-,-,-,-,0
CC(=O)Nc1cccc(NC(=O)c2oc3ccccc3c2C)c1,-,0,0,0,0,0,-
CCOc1ccc2nc(SCC#N)c(C#N)cc2c1,20,252,0,0,0,0,0
CCOC(=O)N1CCC(Nc2c(-c3ccccc3)c(=O)c2=O)CC1,0,0,0,0,0,0,-
CCC(=O)n1nc(-c2ccccc2)nc1SCC(=O)Nc1ccc(C)cc1,0,-,-,-,-,-,-
O=S(=O)(O)c1ccc2c(N=Nc3c(O)ccc4ccccc34)cccc2c1,-,-,-,0,-,-,-
O=c1nc2s/c(=C\c3ccco3)c(=O)n2nc1Cc1ccc(F)cc1,24,0,88,0,96[fluorescence artefact?],0,0
c1ccc2c(c1)ncn2-c1ccc(-c2ccnc(-c3ccncc3)n2)cc1,29,-,-,-,-,-,0
CCN1CCc2c(sc(N)c2C#N)C1,26,0,77[fluorescence artefact?],0,65[fluorescence artefact?],0,19
COc1ccc(-c2c3c(nc4sc(C(=O)Nc5cc(C)on5)c(N)c24)CCC3)cc1,0,0,0,0,0,0,-
O=C(N/N=C/c1ccncc1)c1cc2c(ccc3ccccc32)o1,52,-,-,-,-,-,0
O=C(Cc1cccs1)Nc1ccc(S(=O)(=O)N2CCCCC2)cc1,23,0,84,0,96[fluorescence artefact?],0,0
Cn1c(SCC(=O)Nc2ccc3nc(SCC(=O)N4CCCC4)sc3c2)nnc1-c1ccc(N)cc1,31,-,-,-,-,-,32
O[C@@H](c1cc(C(F)(F)F)nc2c(Cl)cc(Cl)cc12)[C@@H]1CCCCN1,-,-,-,0,-,-,-
Cc1ccc(C(C)C)c(OCC(O)CN2CCOCC2)c1 (centres undefined),0,0,0,0,0,0,-
SMILES,FAK inh,ERa SRC1 pot,ERb coact inh,Smad3 inh,ERa coact inh,Calb biofilm kill,FAK inh conf
CCn1c(SCC(=O)Nc2ccc3c(c2)c2ccccc2n3CC)nnc1-c1ccco1,30,0,0,0,63,0,0
CC(C)[C@H](Nc1ncnc2nc[nH]c12)C(=O)O,-,-,-,0,-,-,-
Cc1noc(C)c1S(=O)(=O)N1CCCC(C(=O)NCc2ccccn2)C1 (centres undefined),0,-,-,-,-,-,-
CCc1cc(=O)oc2cc(C)c(CN3CCCC3)c(O)c12,29,0,0,0,0,0,0
CCOc1ccc(-c2nnc3sc(COc4ccc(Cl)cc4)nn23)cc1,21,0,0,0,0,0,0
C=C(C)CN(CC)C(=O)COc1ccc(S(=O)(=O)Nc2ccc(OC)cc2)cc1,30,-,-,-,-,-,0
COC(=O)c1ccccc1S(=O)(=O)Nc1ccc2cn[nH]c2c1,20,0,0,0,0,0,0
O=C(O)c1ccccc1OCCOCCOc1ccccc1C(=O)O,38,0,0,0,0,0,34
Nc1ccc(-n2cnc3cc([N+](=O)[O-])ccc32)cc1,26,-,-,-,-,-,0
O=C1c2ccccc2C(Nc2cccc(C(F)(F)F)c2)N1Cc1ccco1 (centres undefined),20,0,0,0,0,0,0
O=Cc1ccc2noc(-c3ccc(F)cc3)c2c1,34,0,0,0,0,0,33
COc1ccc2nc(NC(=O)C3COc4ccccc4O3)sc2c1 (centres undefined),0,0,0,0,0,0,-
O=C1c2ccccc2C(=O)c2c(NCc3cccnc3)cccc21,28,-,-,-,-,-,0
O=C1CS/C(=N\C(=O)N2c3ccccc3Sc3ccccc32)N1,0,0,0,0,0,0,-
CC(C)(C)c1ccc(C(=O)N/C(=C\c2cccs2)C(=O)NCc2ccco2)cc1,0,-,-,-,-,-,-
CCCOC(=O)c1ccc(NS(=O)(=O)c2cccs2)cc1,0,0,0,0,0,0,-
Cc1ccccc1-c1nc2cc(Cl)ccc2o1,0,0,0,0,0,0,-
CN1CCN(CC(=O)n2c3c(c4ccccc42)CCCC3)CC1,20,0,0,0,0,0,0
Cc1ccccc1NC(=O)CC1SCCNC1=O (centres undefined),0,0,0,0,0,0,-
Cn1c(SCC(=O)N2CCCCC2)nc2c([nH]c3ccccc32)c1=O,24,0,0,0,0,0,0
CCC(=O)Nc1ccc2nc(SCC(=O)N3CCCC3)sc2c1,0,0,0,0,0,0,-
Clc1ccc(-c2nc3nc4ccccc4nc3n2Cc2ccco2)cc1,0,0,0,0,0,0,-
COc1ccc(-c2cc3ccccc3oc2=O)cc1NC(=O)c1ccc(Br)o1,65,231,0,0,66[fluorescence artefact?],0,59
Cc1nc(CC(=O)N2CCN(c3cccc(C)c3C)CC2)cs1,0,0,0,0,0,0,-
Cc1ccc(NC(=O)COC(=O)c2ccc3c(c2)NC(=O)C2CCCN32)cc1 (centres undefined),0,0,0,0,0,0,-
O=c1oc2ccccc2cc1-c1nc2c(s1)CCCC2,0,-,-,-,-,-,-
CC(C)CCNC(=O)C(c1cccnc1)N(Cc1ccccc1)C(=O)Cn1nnc2ccccc21 (centres undefined),0,0,0,0,0,0,-
COc1cccc(CNC(=O)Cn2c(=O)oc3ccccc32)c1OC,0,0,0,0,0,0,-
